Laboratory results: the supplement of paper PMC10127200
Counter-ions that a name gives are not always drawn.

Assays:
Assay in all cases: Euclidean distance of Cell Painting phenotypic profile (signed KS, 77 features) to DMSO centroid (dimensionless distance); higher = stronger phenotypic change vs DMSO (phenoactivity)
Settings in all cases: 48 h; 5 or 10 uM (library dependent)
786-O = system: 786-O
Summary of the method: (§1)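 At 10 or 5 uM, as set by the library, and 0.1% DMSO final, compounds were applied for 48 h to five cancer lines and one healthy fibroblast line. Stained cells were imaged confocally at 20X in 9 fields per well, and Harmony extracted 77 features scored as signed Kolmogorov-Smirnov statistics against vehicle wells on the same plate. Profiles underwent plate-position correction, correlation weighting and replicate averaging at the top dose. Phenoactivity is the Euclidean distance from each such profile to the median vehicle profile.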

A549 = system: A549
Summary of the method: as §1

DU145 = system: DU145
Summary of the method: as §1

FB = system: FB
Summary of the method: as §1

HEPG2 = system: HEPG2
Summary of the method: as §1

OVCAR4 = system: OVCAR4
Summary of the method: as §1

Compound	Euclidean distance (786-O)	Euclidean distance (A549)	Euclidean distance (DU145)	Euclidean distance (FB)	Euclidean distance (HEPG2)	Euclidean distance (OVCAR4)
O=C([O-])C(Cl)Cl.[Na+] [Sodium dichloroacetate (DCA)]	0.79	0.753	0.544	0.681	0.496	1.4
N.N.[Cl][Pt][Cl] [Cisplatin]	1.62	1.39	0.914	0.888	1.55	0.788
COCC1(CO)C(=O)C2CCN1CC2 (centres undefined)	3.17	3.25	4.09	3.41	2.42	2.18
CN1[C@@H]2C[C@@H](OC(=O)[C@H](CO)c3ccccc3)C[C@H]1[C@@H]1O[C@@H]12 [Scopolamine HBr trihydrate]	1.03	1.25	1.17	1.06	0.452	0.796
C[C@H]1CC(=O)C[C@@H]2CC[C@H]3[C@@H]4CC[C@H](O)[C@@]4(C)CC[C@@H]3[C@]21C [Mesterolone]	1.38	1.27	1.33	1.08	0.446	0.883
CC[C@@]1(O)C[C@H](O[C@H]2C[C@H](N(C)C)[C@H](O)[C@H](C)O2)c2c(cc3c(c2O)C(=O)c2c(O)cccc2C3=O)[C@H]1C(=O)OC [Aclacinomycin]	2.61	3.27	3.54	3.61	3.76	3.12
Cn1c(CCCC(=O)O)nc2cc(N(CCCl)CCCl)ccc21 [Bendamustine]	0.99	0.793	0.645	0.717	0.64	0.732
CCC(=O)O[C@H]1CC[C@H]2[C@@H]3CC[C@H]4CC(=O)[C@H](C)C[C@]4(C)[C@H]3CC[C@]12C [Drostanolone Propionate]	0.791	1.02	0.706	0.585	1.34	0.745
CCC(=O)CCCCC[C@@H]1NC(=O)[C@H]2CCCCN2C(=O)[C@H]([C@@H](C)CC)NC(=O)[C@H](Cc2cn(OC)c3ccccc23)NC1=O [Apicidin]	3.74	3.31	1.07	2.16	1.52	1.84
C[C@]12CC[C@H](O)C[C@H]1CC[C@@H]1[C@@H]2C[C@@H](O)[C@]2(C)[C@@H](C3=CC(=O)OC3)CC[C@]12O [Digoxigenin]	6.59	5.09	7.21	3.92	3.09	5.51
C[C@H]1CNCCc2ccc(Cl)cc21 [Lorcaserin HCl]	1.56	0.972	1.3	0.956	1.2	0.917
COC(=O)C1=CCCN(C)C1 [Arecoline HBr]	0.921	0.978	1.03	1.12	0.958	1.12
C[C@]12CC[C@@H]3c4ccc(OC(=O)N(CCCl)CCCl)cc4CC[C@H]3[C@@H]1CC[C@@H]2OP(=O)(O)O [Estramustine phosphate sodium]	1.21	0.586	0.548	0.917	0.766	0.779
O=P1(N(CCCl)CCCl)NCCCO1 (centres undefined) [Cyclophosphamide Monohydrate]	1.18	0.863	1.62	0.969	2.05	1.07
CC(C)C(Br)C(=O)NC(N)=O (centres undefined) [Bromisoval]	1.54	0.435	2.15	0.988	0.659	0.646
CC[C@@H](C(N)=O)N1CCCC1=O [Levetiracetam]	1.07	1.76	0.591	1.12	0.604	1.81
Oc1ccc(Cl)cc1Cc1cc(Cl)ccc1O [Dichlorophene]	0.835	1.05	1.3	1.16	0.516	1.18
CCC1(c2ccc(N)cc2)CCC(=O)NC1=O (centres undefined) [Aminoglutethimide]	1.19	0.545	0.574	1.37	0.54	1.67
CC(C)(O)C(Cl)(Cl)Cl [Chlorobutanol]	1.34	1.04	1.02	0.61	0.725	2
O=[N+]([O-])/C=C/c1ccc2c(c1)OCO2	4.42	2.25	0.868	2.39	0.782	2.34
C=C1C[C@@H]2[C@H](CC[C@]3(C)C(=O)CC[C@@H]23)[C@@]2(C)C=CC(=O)C=C12 [Exemestane]	1.7	1.06	0.488	1	0.7	1.37
C/C(=C\c1csc(C)n1)[C@@H]1C[C@@H]2O[C@]2(C)CCC[C@H](C)[C@H](O)[C@@H](C)C(=O)C(C)(C)[C@@H](O)CC(=O)O1 [Epothilone B]	2.58	2.49	3.95	2.82	1.98	2.11
NCCCNCCSP(=O)(O)O [Amifostine]	2.98	1.18	1.66	1.8	1.22	1.31
CCN(CC)C(=O)c1ccc(C2=CC3(CCNCC3)Oc3cccc(O)c32)cc1	0.588	1.87	0.833	0.776	1.75	0.973

Compound	Euclidean distance (786-O)	Euclidean distance (A549)	Euclidean distance (DU145)	Euclidean distance (FB)	Euclidean distance (HEPG2)	Euclidean distance (OVCAR4)
Cc1cc(SCc2sc(-c3ccc(C(F)(F)F)c(F)c3)nc2C)ccc1OCC(=O)O	0.634	1.17	0.823	1.08	2.24	0.807
CO[C@H]1CC[C@@H](O[C@H]2C[C@H]([C@]3(C)CC[C@]4(C[C@H](O)[C@@H](C)[C@@H]([C@@H](C)/C=C(\C)C(=O)[C@H](C)C[C@H](C)C(=O)O)O4)O3)O[C@]3(O[C@@H]([C@H]4O[C@@](O)(CO)[C@H](C)C[C@@H]4C)C[C@@H]3C)[C@@H]2C)O[C@@H]1C [Nanchangmycin]	3.94	1.41	2.28	4.66	3.85	1.11
CNC(=O)Oc1cccc2ccccc12 [Carbaryl]	1.83	1.3	0.843	0.842	0.501	1.03
Oc1cc(Cl)ccc1Oc1ccc(Cl)cc1Cl [Triclosan]	0.695	0.668	0.877	1.15	0.546	1.07
NCCc1c[nH]c2ccc(O)cc12 [Serotonin HCl]	1.02	0.797	1.01	1.12	0.38	1.71
CC(NC(C)(C)C)C(=O)c1cccc(Cl)c1 (centres undefined) [Amfebutamone (Bupropion) HCl]	1.39	0.604	0.844	0.936	0.484	1.02
CN1[C@@H]2CC[C@H]1C[C@@H](OC(=O)C(CO)c1ccccc1)C2 (some centres undefined) [Atropine]	0.688	1.55	1.19	1	2.2	1.89
CCC12C=CCN3CC[C@@]4(c5ccc(OC)cc5N(C)[C@H]4[C@@](O)(C(=O)OC)[C@@H]1OC(C)=O)[C@@H]32 (some centres undefined) [Vindoline]	1.01	0.491	0.771	0.943	0.607	0.946
O=c1[nH]c2ccc(Cl)cc2c(N[C@@H]2CN3CCC2CC3)c1-c1nc2ccccc2[nH]1	4.06	4.17	3.75	3.55	3.51	4.86
C=C1[C@@H](C)[C@H]2[C@H](Cc3ccccc3)NC(=O)[C@]23[C@H](OC(C)=O)/C=C/[C@@](C)(O)C(=O)[C@@H](C)C/C=C/[C@H]3[C@@H]1O [Cytochalasin D]	4.23	3.63	3.2	4.07	2.24	3.87
CC(C)=CCOc1c2occc2cc2ccc(=O)oc12 [Imperatorin]	1.11	0.594	0.803	0.939	0.503	1.32
C=CCN1CC[C@]23c4c5ccc(O)c4O[C@H]2C(=O)CC[C@@]3(O)[C@H]1C5 [Naloxone HCl]	1.04	0.456	0.671	0.576	0.59	0.689
CCCN1C[C@H](CSC)C[C@@H]2c3cccc4[nH]cc(c34)C[C@H]21 [Pergolide Mesylate]	1.01	1.03	1.06	0.928	0.589	1.71
C=CCC(C(=O)NC(N)=O)C(C)C (centres undefined) [Apronal]	1.22	0.684	1.07	0.907	0.938	1.09
C[N+]12CCC(CC1)C(OC(=O)C(O)(c1ccccc1)c1ccccc1)C2 (centres undefined) [Clidinium Bromide]	0.785	0.788	0.87	0.845	0.445	0.671
CC(C)(C)[C@]1(O)CC2OC(=O)CC23C(=O)OC2OC(=O)[C@H](O)C231 (some centres undefined) [Bilobalide]	1	1.09	0.515	0.78	0.996	1.47
Cc1cccc([C@H](C)c2c[nH]cn2)c1C [Dexmedetomidine]	0.401	0.732	0.547	0.876	0.546	1.12
c1ccc2c(c1)Nc1ccccc1S2 [Phenothiazine]	0.657	0.876	0.829	1.1	1.4	0.881
CCC1=C[C@H]2CN3CCc4c([nH]c5ccccc45)[C@](C(=O)OC)(C2)[C@H]13 [Catharanthine]	1.45	1.4	0.692	1.02	0.581	1.41
C=CC[C@]1(O)CC[C@H]2[C@@H]3CCC4=CC(=O)CCC4=C3C=C[C@@]21C [Altrenogest]	1.11	2.59		1.16	0.983	1.02
O=C(CC1NCCCC1O)Cn1cnc2cc(Br)c(Cl)cc2c1=O (centres undefined) [Halofuginone]	3.67	3.22		3.62	3.81	3.65
CC(C)(C)c1cc(C=C(C#N)C#N)cc(C(C)(C)C)c1O [Tyrphostin 9]	3	2.48	1.41	1.32	0.766	1.95
CN1CCCCC1Cn1cc(C(=O)c2cc([N+](=O)[O-])ccc2I)c2ccccc21 (centres undefined)	0.823	1.18	1.02	1.47		1.19
